22 molecules from PubChem BioAssay can be followed below.

The nature of experiment [1]: blockers of MitoPT in mitochondria (AID 1580; call rule not given here). The settings on record: isolated mitochondria, permeability transition inhibition.
Experiment [2] is described as follows: blockers of polyQ-driven CASP3 activation – cell-based (AID 1583). Particulars: polyglutamine-induced caspase-3 activation, cell assay; stronger effect = higher value;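 tested at 10 µM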.
Experiment [3] is described as follows: yeast 75Q aggregation reduction – 75Q-TubU reporter (AID 1593). Particulars: Yeast 75Q polyglutamine aggregation reporter.
The nature of experiment [4]: restoration of touch response, mutant HTT neurons – whole organism, C. elegans mechanosensory neurons, N-terminal huntingtin (AID 1599). The settings on record: C. elegans polyQ-huntingtin mechanosensory neurons, stronger effect = higher value.
A short description of experiment [5]: blockers of cytochrome c efflux from mitochondria – biochemical, purified mitochondria (AID 1603).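 Further: mouse liver mitochondria challenged with calcium chloride; signal normalized to the plate average as 100%.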 The settings on record: stronger effect = lower value.
Experiment [6] can be described thus: polyglutamine aggregate formation blockers (AID 1604). The settings on record: polyglutamine-induced protein aggregation inhibition assay; stronger effect = higher value; tested at 2.5 µM.
Experiment [7] can be described thus: glutamate transport activators, MN-1 cells, MN-1 cell line (AID 1612).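 Further: tested at 1 µM final; 0% = mean of DMSO vehicle wells on each plate; positive means more glutamate uptake than control and negative means less.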 Particulars: MN-1 motor neuron cells, stronger effect = higher value.
Experiment [8] can be described thus: 75Q-TubH aggregate inhibition, S. cerevisiae, yeast (AID 1616). Particulars: S. cerevisiae 75Q-TubH polyglutamine aggregation suppression; stronger effect = higher value.
Experiment [9] in a line: P. berghei load reduction in hepatocytes – cell-based, HepG2, luciferase luminescence, HepG2 viability, primary screen (AID 624349; in the data active means parasite load remaining mostly below about 12%, no sharp cut-off; inactive means mostly above about 10%;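 further: 100% = mean of DMSO negative control wells on the same plate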). Particulars: P. berghei liver stage in HepG2, luciferase luminescence, concentration not given here; parasite load remaining: stronger effect = lower value; viability: measured here: HepG2 viability without parasites.
Experiment [10] deals with Mitogen-activated protein kinase 7 (Homo sapiens) (UniProt Q13164). In words: Gal4-ERK5 driven luciferase induction – cell-based, HTS, primary screen (AID 1508626).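 Further: luciferase driven by Gal4-ERK5 fusion binding five Gal4 sites before minimal TATA.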 The settings on record: HeLa Gal4-ERK5 transactivation, 18 h, at 5 µM, stronger effect = higher value.
Chain of Mitogen-activated protein kinase 7 (Homo sapiens) (Q13164 whole entry, looked up, the tested form may be a part): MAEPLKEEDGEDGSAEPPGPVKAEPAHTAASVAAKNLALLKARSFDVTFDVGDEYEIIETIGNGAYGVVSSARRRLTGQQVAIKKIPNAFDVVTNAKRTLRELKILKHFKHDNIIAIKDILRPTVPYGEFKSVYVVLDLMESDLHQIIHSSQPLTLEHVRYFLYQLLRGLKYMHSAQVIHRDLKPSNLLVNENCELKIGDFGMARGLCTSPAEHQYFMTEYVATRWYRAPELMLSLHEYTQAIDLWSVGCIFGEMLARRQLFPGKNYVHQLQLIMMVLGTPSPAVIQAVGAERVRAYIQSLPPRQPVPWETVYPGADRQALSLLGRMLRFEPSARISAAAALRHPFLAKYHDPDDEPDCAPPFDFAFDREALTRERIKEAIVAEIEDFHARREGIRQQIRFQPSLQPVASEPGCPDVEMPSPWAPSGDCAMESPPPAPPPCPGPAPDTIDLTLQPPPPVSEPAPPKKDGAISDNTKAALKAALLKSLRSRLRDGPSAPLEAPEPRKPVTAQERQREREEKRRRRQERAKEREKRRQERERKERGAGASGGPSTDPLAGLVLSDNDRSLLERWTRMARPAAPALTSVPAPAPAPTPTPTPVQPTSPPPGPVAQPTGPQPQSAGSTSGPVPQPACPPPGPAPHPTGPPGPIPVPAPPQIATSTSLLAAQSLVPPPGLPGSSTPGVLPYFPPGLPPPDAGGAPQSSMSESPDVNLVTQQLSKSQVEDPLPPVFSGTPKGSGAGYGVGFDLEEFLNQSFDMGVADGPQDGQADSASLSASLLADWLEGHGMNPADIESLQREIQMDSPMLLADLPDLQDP
Experiment [11] in a line: GFP-Q80 aggregate reduction, neuronal-like cells, cell-based, NGF-treated PC12, GFPQ80 (AID 1614).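 Further: lower means fewer inclusions and 0 means no inclusions at all.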 Particulars: PC12 NGF-treated GFP-polyQ80 inclusion reduction.
Experiment [12] can be described thus: rescue of PC12 cells from polyQ htt toxicity – LDH release (AID 1610). Particulars: PC12 mutant huntingtin toxicity, final LDH at 4 uM, stronger effect = lower value.

Molecules are shown by their SMILES. Records with an inconclusive call do not appear. For part of these data: Potency and affinity values are given separately. Calls of active or inactive are those of the source.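 How the source made its calls, unless noted: active means luciferase signal above three times the same-plate solvent-only control wells; inactive means the rest.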

As usually defined, the EC50 is the concentration that produces a half-maximal response. As usually defined, the inhibition is the relative decrease from the control value, in per cent. In general, viability refers to a read-out of living cells in per cent, often relative to untreated cells. Regarding `CC[C@@H](C(=O)C(C)[C@@H](O)[C@H](C)CCc1ccc(C)c(O)c1C(=O)O)C1OC(CC)(C2CC[C@](O)(CC)[C@H](C)O2)C[C@@H]1C` (stereo partly specified), in [1], the EC50 is 100 nM (active). For the same molecule, the inhibition in experiment [2] came to 75.5%. This molecule gave a score in [3] of 1. In addition, the rescue above control in experiment [4] turned out to be 0. For the same molecule, the cytochrome c release ratio in experiment [5] came out at 1. Also, in experiment [6], the inhibition of aggregation amounted to 74%. The glutamate uptake change in [7] is -67.2%. The molecule also had an aggregation suppression score in experiment [8] of 0.948. In experiment [9], the parasite load remaining is -0.43% (inactive) and the viability was found to be 84.4%.

As to `CC1=CC(=O)CC(C)(C)C1(O)/C=C/C(C)=C\C(=O)O` (stereo unspecified), in experiment [9], the parasite load remaining was 91.5% (inactive) and the viability is 73.1%. The luciferase signal in experiment [10] was 48 AU (inactive).

As for `CC(C)CCC[C@@H](C)[C@H]1CC[C@H]2[C@@H]3CC[C@H]4C[C@H](O)CC[C@]4(C)[C@H]3CC[C@]12C`, the luciferase signal in experiment [10] is 140 AU (inactive).

As for `O[C@H]1[C@H](O)[C@@H](O)C2OC[C@H]1O2`, in experiment [10], the luciferase signal was 60 AU (inactive).

In the case of `CC(=O)O[C@H]1CC[C@@]2(C)[C@@H](CC[C@@H]3[C@@H]2CC(=O)[C@]2(C)[C@@H]4[C@H](C[C@@H]32)O[C@]2(CC[C@@H](C)CO2)[C@H]4C)C1`, in experiment [10], the luciferase signal was 56 AU (inactive).

Regarding `O=c1c(O)c(-c2ccc(O)c(O)c2)oc2c(O[C@@H]3O[C@H](CO)[C@@H](O)[C@H](O)[C@H]3O)c(O)cc(O)c12`, the luciferase signal in experiment [10] was 36 AU (inactive).

For `C[C@@]12CCc3occc3[C@H]1CC[C@@]13C[C@@H](CC[C@H]12)[C@@](O)(CO)C3`, in [10], the luciferase signal was 40 AU (inactive).

As for `CO/N=C(\C(=O)NC1C(=O)N2C(C(=O)O)=C(CSc3nc(=O)c(O)nn3C)CS[C@H]12)c1csc(N)n1` (stereo partly specified), in experiment [2], the inhibition turned out to be 3.84%. The score in experiment [3] was 1.38. In experiment [4], the rescue above control was -0.56. In addition, in experiment [5], the cytochrome c release ratio was 1.14. The inhibition of aggregation in experiment [6] was determined as 62.1%. The glutamate uptake change in experiment [7] was found to be 15.4%. The inclusion score in experiment [11] is 2. The molecule also had an aggregation suppression score in [8] of 1.05.

On to `CCN(CCCc1ccccc1)CCCc1ccccc1` (tested in a mixture with another compound), for which, in experiment [2], the inhibition worked out at 13.3%. For the same molecule, the score in experiment [3] was 1.17. For the same molecule, the rescue above control in [4] was -6.75. Also, the cytochrome c release ratio in experiment [5] is 0.86. Further, the inhibition of aggregation in experiment [6] was determined as 31.7%. The glutamate uptake change in [7] stood at 20.1%. Moreover, the inclusion score in experiment [11] is 2. In [8], the aggregation suppression score stood at 1.65.

On to `C=C1C(=O)OC2C1CCC1(C)CCC=C(C)C21` (stereo unspecified), for which, in experiment [2], the inhibition is 56%. In [3], this molecule registered a score of 0.7. In experiment [4], the rescue above control is 5.32. For the same molecule, in experiment [5], the cytochrome c release ratio is 0.81. Further, the inhibition of aggregation in [6] is -33.3%. In experiment [12], the normalised LDH release worked out at 0.89. In addition, the glutamate uptake change in experiment [7] was determined as 0.76%. Further, the aggregation suppression score in [8] turned out to be 0.322.

For `CC1C(=O)OC2CC34C5CC(C(C)(C)C)C36C(OC(=O)C6O)OC4(C(=O)O5)C21O` (stereo unspecified), in experiment [10], the luciferase signal is 36 AU (inactive).

As to `NCC1CCC(N)C(OC2C(N)CC(N)C(OC3OC(CO)C(O)C(N)C3O)C2O)O1` (stereo unspecified), in experiment [2], the inhibition was -33.2%. In addition, the score in experiment [3] stood at 0.99. Moreover, the rescue above control in [4] was -7.39. For the same molecule, the cytochrome c release ratio in [5] was found to be 0.86. Besides, the inhibition of aggregation in experiment [6] came to 4.76%. Moreover, the glutamate uptake change in [7] was found to be 14.5%. In addition, the inclusion score in experiment [11] amounted to 1.5. Also, in experiment [8], the aggregation suppression score was 1.46.

On to `CC(=O)N[C@@H](Cc1c[nH]c2ccccc12)C(N)=O`, for which, in experiment [2], the inhibition was 11.7%. The same molecule registered a score in experiment [3] of 1.31. Moreover, in [4], the rescue above control amounted to 23.8. In experiment [5], the cytochrome c release ratio came to 0.46. Also, the inhibition of aggregation in experiment [6] worked out at 60.3%. Also, in experiment [7], the glutamate uptake change is -9.38%. Further, the aggregation suppression score in [8] was 1.53. In experiment [9], the parasite load remaining is 142% (inactive) and the viability was 71.9%. The luciferase signal in experiment [10] was 80 AU (inactive).

In the case of `CC(=O)C1CCC2C3CC=C4CC(OS(=O)(=O)O)CC[C@]4(C)C3CC[C@]12C` (stereo partly specified), the inhibition in experiment [2] is -1.98%. Besides, the score in experiment [3] is 0.85. This molecule displayed a rescue above control in experiment [4] of 6.71. For the same molecule, in [5], the cytochrome c release ratio stood at 1.34. Besides, the inhibition of aggregation in experiment [6] stood at 37.2%. The glutamate uptake change in [7] came to 48.1%. For the same molecule, in [11], the inclusion score was 2. In experiment [8], this molecule showed an aggregation suppression score of 0.286.

In the case of `O=C(O)/C=C/c1ccccc1`, in experiment [10], the luciferase signal was 52 AU (inactive).

With `C=C1CC[C@@]2(OC1)O[C@H]1C[C@H]3[C@@H]4CC=C5C[C@@H](O)C[C@@H](O)[C@]5(C)[C@H]4CC[C@]3(C)[C@H]1[C@@H]2C`, in experiment [10], the luciferase signal is 84 AU (inactive).

As to `CC12CC[C@@H]3c4ccc(O)cc4CCC3[C@@H]1CCC2=O` (stereo partly specified), in experiment [2], the inhibition was -0.88%. The same molecule registered a score in [3] of 0.11. Further, the rescue above control in [4] was found to be 10.3. For the same molecule, the cytochrome c release ratio in experiment [5] was 0.91. For the same molecule, the inhibition of aggregation in experiment [6] worked out at 62%. For the same molecule, in experiment [7], the glutamate uptake change was -29%. This molecule also registered an inclusion score in experiment [11] of 2. Further, the aggregation suppression score in experiment [8] is 0.566.

In the case of `CC(C)CCC[C@@H](C)[C@H]1CC[C@H]2[C@@H]3CC=C4CC(=O)CC[C@]4(C)[C@H]3CC[C@]12C`, the luciferase signal in experiment [10] was 20 AU (inactive).

For the molecule `CCC(=O)c1ccc2c(c1)N(CC(C)N(C)C)c1ccccc1S2` (stereo unspecified), in [2], the inhibition was -29.2%. The same molecule showed a score in experiment [3] of 1.17. In addition, the rescue above control in experiment [4] turned out to be 1.64. The cytochrome c release ratio in [5] is 1.13. The inhibition of aggregation in experiment [6] amounted to 69.7%. Moreover, in experiment [7], the glutamate uptake change was -2.12%. The molecule also showed an aggregation suppression score in [8] of 1.33.

Consider `C[C@]12CCC3c4ccc(OC(=O)CCC(=O)O)cc4CCC3C1CCC2=O` (stereo partly specified), for which, in experiment [2], the inhibition is 21.8%. In experiment [3], this molecule returned a score of 1.66. The rescue above control in [4] came out at 8.92. In experiment [5], the cytochrome c release ratio is 0.83. Besides, in [6], the inhibition of aggregation amounted to 33.3%. Also, the glutamate uptake change in experiment [7] is -14.3%. For the same molecule, the inclusion score in experiment [11] was found to be 2. Besides, the aggregation suppression score in experiment [8] came to 0.711.

For `O=c1cc(-c2ccccc2)oc2cc(O)c(O)cc12`, the inhibition in experiment [2] turned out to be 18.9%. This molecule yielded a score in experiment [3] of 1.42. In [4], this molecule displayed a rescue above control of 7.3. Further, the cytochrome c release ratio in experiment [5] was 1.21. The inhibition of aggregation in [6] came to 41%. Also, the glutamate uptake change in [7] amounted to 11%. Besides, in [11], the inclusion score was found to be 2. In experiment [8], the aggregation suppression score came out at 0.852.

Take `NC[C@@H]1O[C@H](O[C@@H]2[C@@H](CO)OC(O[C@@H]3[C@@H](O)[C@H](N)C[C@H](N)[C@H]3OC3O[C@H](CO)[C@@H](O)[C@H](O)[C@H]3N)[C@@H]2O)[C@H](N)[C@@H](O)[C@@H]1O` (stereo partly specified): the inhibition in experiment [2] was -9.63%. The score in experiment [3] was 1.53. In experiment [4], the rescue above control turned out to be 1.69. Moreover, the cytochrome c release ratio in [5] was determined as 1.36. Further, the inhibition of aggregation in experiment [6] stood at 42.9%. The glutamate uptake change in [7] is -14.4%. In experiment [11], this molecule gave an inclusion score of 2. The molecule further came in with an aggregation suppression score in experiment [8] of 1.65.
